46 molecules from ChEMBL document CHEMBL3988442, “University of Dundee, Small-Polar-MMV Screening Library” (2021) can be followed below.

The campaign covered roughly 66,000 compounds. About 960 (1.5%) showed an effect of 50% or more. For the sample, strong results were picked, then their nearest neighbours and some compounds at random.

In this experiment the test system is Trypanosoma brucei. Nature of the experiment: Trypanosoma brucei 72 hour study. In kind it is functional, organism-based. Details: scale not given: in the data most compounds retested in dose-response had high values.

In the case of `CCn1cc(-c2cc(-c3cc(CC(=O)O)cs3)nc(N)c2C#N)c(C)n1`, the “Percent Effect” value (30 µM, 30.03 µM) is -31.42%.
Turning to `CC(C)CCN(C)Cc1nc2c(cnn2C)c(=O)[nH]1`, under “30.3 µM, […]”, the “Percent Effect” value is 0.4486%.
As to `c1cc(N2CCC(CN3CCOCC3)CC2)c2sccc2n1`, the “Percent Effect” value (30 µM, 30.03 µM) is listed as -9.098%.
As for `Cc1ccsc1CN(Cc1cccnc1)C1CC(C)(C)NC(C)(C)C1.O=C(O)CC(O)(CC(=O)O)C(=O)O`, under “30.3 µM, […]”, the “Percent Effect” value was determined as 61.32%.
As for `CO[C@H]1CN(C(C)C)C[C@@H]1NC(=O)Nc1cccc(SC)c1`, the “Percent Effect” value (30 µM, 30.03 µM) is given as -47.34%.
With `COCCCNC(=O)NCc1cccn1Cc1ccccc1C`, the “Percent Effect” value (30 µM, 30.03 µM) is reported as -24.61%.
Still for that read-out and setting: with `O=C(O)C(F)(F)F.O=C(O)C(F)(F)F.O=C(c1cccnc1)N1CCn2nnc(COc3ccccn3)c2C1` the figure was 20.03%.
Turning to `Cc1cccc2nc(-c3nc4c([nH]3)CCCNC4=O)cn12`, where the note is “30 µM, 30.03 µM”, the “Percent Effect” value is on record as 66.46%.
Still for that read-out and setting: with `O=C(Nc1cccc(CN2CCOC2=O)c1)N1CCSCC1` the figure was 53.61%.
Consider `Cc1cccnc1NCCNC(=O)c1cnc(-c2cccs2)nc1O`, for which the “Percent Effect” value (30 µM, 30.03 µM) was -4.334%.
Same read-out and setting: as for `CC(C)C[C@H](NC(=O)Cn1ccc2c(Cl)cccc21)C(=O)O`, the figure is -31.2%.
Regarding `Cc1cccc(CNC2CCCc3c2cnn3C)c1.Cl` (stereo unspecified), where the note is “30 µM, 30.03 µM”, the “Percent Effect” value was 5.756%.
On the same count and under the same terms, with `COc1ccc2c(c1)nc1n2[C@@H](CNC(=O)c2ccccn2)COC1` the figure was -12.62%; with `CCCN1CCN(C(=O)c2cnn(-c3ccccc3F)c2)CC1`, 55.35%; with `CSc1ccc(-c2nc(CN3CCC(C(N)=O)CC3)c(C)o2)cc1`, 22.66%.
The same measure, in the same setting: with `NC(=O)C1CN(C(=O)Nc2cc(Cl)cc(Cl)c2)CCO1` (stereo unspecified) the figure was 103.3%; with `CCC(=O)N1Cc2nccn2CC(CN(C)Cc2cccnc2)C1.O=C(O)C(F)(F)F.O=C(O)C(F)(F)F` (stereo unspecified), 3.591%.
As to `O=C(O)C(F)(F)F.O=C1COC2(CCN(Cc3ccoc3)CC2)CN1c1ccccc1`, the “Percent Effect” value (30 µM, 30.03 µM) was -9.648%.
In the case of `COCCn1cc(NC(=O)NCC2CCN(c3ccccc3)C2)cn1` (stereo unspecified), the “Percent Effect” value (30 µM, 30.03 µM) was -68.77%.
On the same count and under the same terms, as for `N#Cc1c(Cl)nsc1NCc1ccnc(OCC(F)(F)F)c1`, the figure is -8.155%; as for `C/N=C1\c2cc3cc(OC)ccc3n2CCN1C.Cl`, -36.23%.
For the molecule `COCCN1CCC(CNC(=O)C2(c3ccccc3)CCC2)C1` (stereo unspecified), the “Percent Effect” value (30.3 µM, […]) is given as -7.306%.
With `CCC1(O)CCCN(c2nc(-c3ccccn3)nc3c2c(C)nn3C)C1` (stereo unspecified), the “Percent Effect” value (30 µM, 30.03 µM) is reported as 51.81%.
For `CCCn1cc(S(=O)(=O)N[C@H]2CN(CCO)C[C@@H]2C2CC2)cn1`, the “Percent Effect” value (30 µM, 30.03 µM) is recorded as -20.35%.
Consider `CCS(=O)(=O)c1ccccc1N1CCC(NC2CCCC2)CC1`, for which, under “30.3 µM, […]”, the “Percent Effect” value is recorded as 22.61%.
Take `CCN(CC)Cc1cc(=O)n2c(n1)CN(C(=O)c1ccc[nH]1)CCC2`: the “Percent Effect” value (30.3 µM, […]) is listed as 11.69%.
Still for that read-out and setting: with `CC(C)CNC(=O)[C@H]1CCS(=O)(=O)[C@@H]2CN(CC(C)C)C[C@H]12.O=C(O)C(F)(F)F` the figure was -19.44%.
Turning to `COc1cccc(CN2CCCC2c2c(C)nn(C)c2C)c1` (stereo unspecified), under “30 µM, 30.03 µM”, the “Percent Effect” value is given as -36.92%.
With `NC(=O)COc1ccc(C2NC(=O)CN2Cc2ccc(Br)cc2)cc1` (stereo unspecified), the “Percent Effect” value (30 µM, 30.03 µM) is listed as -15.28%.
Turning to `COCCOc1ccc(C(=O)N2CCCC(n3cncn3)C2)cn1` (stereo unspecified), under “30.3 µM, […]”, the “Percent Effect” value is on record as -14.96%.
As to `CCC(=O)N1CCN(C(=O)CCn2cc(Cl)cn2)[C@H]2CS(=O)(=O)C[C@H]21`, where the note is “30 µM, 30.03 µM”, the “Percent Effect” value is recorded as 35.1%.
With `Cc1nc(Cc2ccc(F)cc2)cc(C2COCCN2)n1.Cl` (stereo unspecified), under “30.3 µM, […]”, the “Percent Effect” value turned out to be 101%.
Same read-out and setting: with `CCCN(CCC)c1ncc(S(=O)(=O)c2cccc(C)c2)c(N)n1` the figure was 1.054%.
Still for that read-out and setting: as for `CC(C)C(=O)N1CCCC2(C1)CN(c1nncs1)CCO2.O=C(O)C(F)(F)F` (stereo unspecified), the figure is -91.97%; as for `CN1CCCC1c1cc2cccnc2n1Cc1ccc(F)cc1.Cl` (stereo unspecified), -6.063%.
The same measure, in the same setting: as for `CN(C)CC1(O)CCN(S(=O)(=O)c2cccc(F)c2)C1` (stereo unspecified), the figure is -12.71%.
For the molecule `Cc1cccc(CNC(=O)CNc2cc(CO)ccc2Cl)c1`, under “30 µM, 30.03 µM”, the “Percent Effect” value turned out to be 50.69%.
Same read-out and setting: as for `N[C@H]1CC[C@@H](n2cc(C(=O)N[C@H]3CCCc4ccccc43)nn2)CC1`, the figure is -48.79%.
As to `Cc1ccccc1-c1cc(NC(=O)NC2CCC(O)CC2)n(CCO)n1` (stereo unspecified), for the setting “30.3 µM, […]”, the “Percent Effect” value is reported as -152.8%.
On to `Cl.Cl.O=C([C@@H]1CSCN1)N1CC2(CCNCC2)c2cc(Cl)ccc21`, for which the “Percent Effect” value (30.3 µM, […]) is listed as -15.46%.
Turning to `Cc1ccc(CN2C[C@@H]3[C@@H](C(=O)NCC(C)C)CCS(=O)(=O)[C@@H]3C2)cc1.O=C(O)C(F)(F)F`, under “30.3 µM, […]”, the “Percent Effect” value is on record as -11.51%.
Still for that read-out and setting: as for `COc1cc(N2CC[C@@H]3O[C@H](C(=O)N(C)C)C[C@@H]32)ncn1.O=C(O)C(F)(F)F`, the figure is -9.278%; as for `CNCC(=O)N1CCCC1c1cncc(Oc2ccc(F)cc2)n1.Cl` (stereo unspecified), -5.938%.
On to `CSc1nccc(N2CCC3(CCCN(Cc4cccc(C)c4)C3)C2)n1` (stereo unspecified), for which the “Percent Effect” value (30.3 µM, […]) was determined as 99.66%.
The same measure, in the same setting: with `Cc1cccc(CN2Cc3ncn(C)c3C(COCC(=O)N(C)C)C2)n1.O=C(O)C(F)(F)F.O=C(O)C(F)(F)F.O=C(O)C(F)(F)F` (stereo unspecified) the figure was -54.51%.
Same read-out and setting: with `CCCNC(=O)c1nn(CC)cc1NC(=O)c1cn(C)nc1C` the figure was 26.24%.
